Laboratory results: PubChem BioAssay (NCI)
Compounds without any hit were thinned out: in the full panel of roughly 79,000, 15% have a hit. The source made the active and inactive calls. No stated cut-off is given here; in the data, active means growth inhibition above about 70%; inactive means the rest.

Test: NCI Yeast Anticancer Drug Screen. Data for the rad18 strain (AID 177)
Settings: S. cerevisiae rad18 mutant growth inhibition, hits give high values
Method: Growth inhibition of yeast strains with defined genetic alterations is measured as a screen for potential anti-cancer activity. Selected strains with alterations in DNA damage repair or cell cycle control were exposed to compounds and growth inhibition was measured relative to vehicle treated controls. The strain used in this assay is rad18

Measured: growth inhibition

O=C1NC(c2cccc(OCc3ccccc3)c2)Nc2ccccc21 (stereo not given)
inactive: at 1.2 µM -6% | at 3.7 µM -18% | at 11.0 µM -26% | at 33.0 µM -21% | at 100.0 µM -37%

O=S(=O)(c1ccccc1)N1CN2CN(C1)CN(S(=O)(=O)c1ccccc1)C2
inactive: at 1.2 µM -18% | at 3.7 µM -14% | at 11.0 µM -19% | at 33.0 µM -27% | at 100.0 µM -36%

COC(=O)/C(C#N)=C\NC(=S)C(N)=S
inactive: at 1.2 µM -4% | at 3.7 µM 16% | at 11.0 µM 53%
active: at 33.0 µM 99% | at 100.0 µM 98%

CCC[CH2][Sn]([CH2]CCC)([CH2]CCC)/[C](=C/[Si](C)(C)c1ccccc1)c1ccc2c(c1)OCO2
active: at 3.7 µM 82% | at 11.0 µM 92% | at 33.0 µM 86% | at 100.0 µM 88%
inactive: at 1.2 µM 25%

Cc1ccc(S(=O)(=O)N/N=C/C(Br)=C(/Br)C(=O)O)cc1
inactive: at 1.2 µM 24% | at 3.7 µM 36% | at 11.0 µM 64%
active: at 33.0 µM 95% | at 100.0 µM 86%

C1=CCN([B-](c2ccccc2)[C+]2CCCCC2)C=C1
active: at 33.0 µM 75% | at 100.0 µM 98%
inactive: at 1.2 µM 0% | at 3.7 µM 0% | at 11.0 µM 2%

S=C(NCc1ccccn1)N/N=C/c1ccccn1
active: at 1.2 µM 98% | at 3.7 µM 98% | at 11.0 µM 98% | at 33.0 µM 98% | at 100.0 µM 99%

CN(C)CCCn1c2c3ccccc3ccc2c2oc(=O)c3ccccc3c21
inactive: at 1.2 µM -10% | at 3.7 µM -2% | at 11.0 µM 47%
active: at 33.0 µM 93% | at 100.0 µM 98%
